Out of some 350,000 compounds screened, about 840 (0.24%) were called active. The entries come from a sample that favours actives as a whole. Values without a mark were called inactive. Cut-off read from the data, not from the text of the source: active = inhibition above about 10%; inactive = the rest.
What follows are molecules tested against Toxin B (Clostridioides difficile) (UniProt P18177) (assay: TcdB glycohydrolase inhibitors, primary screen, biochemical, single point, plate reader (AID 652162)). Details: TcdB glycohydrolase enzymatic assay, at 9.99 µM, stronger effect = higher value.
Sequence of Toxin B (Clostridioides difficile) (P18177 whole entry, looked up): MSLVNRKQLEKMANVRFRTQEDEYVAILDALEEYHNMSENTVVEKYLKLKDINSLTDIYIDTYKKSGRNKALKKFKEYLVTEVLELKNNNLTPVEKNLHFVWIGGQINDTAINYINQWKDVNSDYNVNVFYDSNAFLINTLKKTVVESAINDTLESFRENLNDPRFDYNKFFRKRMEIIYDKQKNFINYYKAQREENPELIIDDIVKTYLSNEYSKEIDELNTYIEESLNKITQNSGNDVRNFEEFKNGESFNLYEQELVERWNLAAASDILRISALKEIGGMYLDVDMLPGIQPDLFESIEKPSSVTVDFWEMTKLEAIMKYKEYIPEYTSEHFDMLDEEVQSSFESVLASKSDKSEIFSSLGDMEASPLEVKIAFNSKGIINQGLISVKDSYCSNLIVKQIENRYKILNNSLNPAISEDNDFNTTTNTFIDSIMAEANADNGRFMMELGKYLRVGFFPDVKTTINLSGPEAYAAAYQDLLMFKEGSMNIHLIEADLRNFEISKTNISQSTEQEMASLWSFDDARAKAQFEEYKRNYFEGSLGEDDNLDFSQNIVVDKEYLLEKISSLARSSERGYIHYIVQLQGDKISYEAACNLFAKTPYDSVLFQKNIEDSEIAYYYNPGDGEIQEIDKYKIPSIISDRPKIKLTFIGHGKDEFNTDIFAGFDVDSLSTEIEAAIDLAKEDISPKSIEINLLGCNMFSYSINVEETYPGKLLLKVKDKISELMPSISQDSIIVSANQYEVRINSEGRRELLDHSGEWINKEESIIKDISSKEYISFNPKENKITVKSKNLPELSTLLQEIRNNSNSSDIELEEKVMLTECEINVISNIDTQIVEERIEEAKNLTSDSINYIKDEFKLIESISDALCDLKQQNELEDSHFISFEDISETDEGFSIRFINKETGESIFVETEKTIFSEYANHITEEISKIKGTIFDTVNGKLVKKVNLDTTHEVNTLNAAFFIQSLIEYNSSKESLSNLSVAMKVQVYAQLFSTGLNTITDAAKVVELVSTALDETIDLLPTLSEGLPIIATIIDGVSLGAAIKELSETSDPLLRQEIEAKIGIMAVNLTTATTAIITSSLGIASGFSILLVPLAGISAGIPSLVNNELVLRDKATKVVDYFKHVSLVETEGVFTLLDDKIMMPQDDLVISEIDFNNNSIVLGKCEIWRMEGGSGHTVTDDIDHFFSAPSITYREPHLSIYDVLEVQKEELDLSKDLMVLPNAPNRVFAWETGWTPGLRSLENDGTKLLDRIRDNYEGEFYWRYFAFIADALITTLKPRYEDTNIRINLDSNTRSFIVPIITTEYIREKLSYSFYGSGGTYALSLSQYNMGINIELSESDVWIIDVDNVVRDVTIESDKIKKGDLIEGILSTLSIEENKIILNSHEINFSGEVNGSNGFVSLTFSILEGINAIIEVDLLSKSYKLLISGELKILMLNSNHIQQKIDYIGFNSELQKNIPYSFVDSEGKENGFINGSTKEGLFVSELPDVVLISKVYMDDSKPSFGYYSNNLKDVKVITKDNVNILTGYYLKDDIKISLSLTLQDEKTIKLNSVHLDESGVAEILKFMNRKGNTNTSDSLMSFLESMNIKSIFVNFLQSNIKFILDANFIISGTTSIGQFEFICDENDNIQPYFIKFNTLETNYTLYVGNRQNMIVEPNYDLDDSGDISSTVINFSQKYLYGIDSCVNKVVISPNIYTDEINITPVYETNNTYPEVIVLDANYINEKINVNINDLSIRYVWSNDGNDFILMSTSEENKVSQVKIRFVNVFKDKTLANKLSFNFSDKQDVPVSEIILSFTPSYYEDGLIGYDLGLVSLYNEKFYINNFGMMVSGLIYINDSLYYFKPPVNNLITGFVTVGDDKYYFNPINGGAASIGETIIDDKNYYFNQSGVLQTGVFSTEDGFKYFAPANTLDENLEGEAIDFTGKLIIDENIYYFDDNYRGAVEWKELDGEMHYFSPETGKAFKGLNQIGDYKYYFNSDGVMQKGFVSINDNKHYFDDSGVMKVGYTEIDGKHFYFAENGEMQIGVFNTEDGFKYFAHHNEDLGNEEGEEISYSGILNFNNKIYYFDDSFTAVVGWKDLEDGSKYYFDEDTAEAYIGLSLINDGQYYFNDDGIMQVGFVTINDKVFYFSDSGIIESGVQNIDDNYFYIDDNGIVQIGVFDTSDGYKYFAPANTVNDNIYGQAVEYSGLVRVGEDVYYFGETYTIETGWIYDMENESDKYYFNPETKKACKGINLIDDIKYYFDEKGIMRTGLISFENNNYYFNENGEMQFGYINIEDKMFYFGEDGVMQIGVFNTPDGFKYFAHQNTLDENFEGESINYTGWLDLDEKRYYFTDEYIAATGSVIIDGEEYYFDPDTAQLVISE

| Structure (SMILES) | inhibition |
| --- | --- |
| CC(=O)N1CCCCN2[C@H](C1)[C@@H](c1ccc(-c3ccc(F)cc3)cc1)[C@@H]2CO | -0.351% |
| CCOC(=O)CNC(=O)CSc1ncccc1-c1nc2ccccc2[nH]1 | -7.68% |
| O=Cc1cn(Cc2ccc(F)cc2Cl)c2ccccc12 | -0.141% |
| CCC(=O)N(C)C[C@H]1Oc2cc(/C=C/c3ccccc3)ccc2S(=O)(=O)N([C@H](C)CO)C[C@H]1C | 0.008% |
| O=C(NCC[C@H]1CC[C@@H](NS(=O)(=O)c2cccc(Cl)c2)[C@@H](CO)O1)c1cnccn1 | -2.69% |
| Nc1nnn(CC(=O)N/N=C/c2ccc(O)cc2)n1 | 13.2% (active) |
| COc1ccc(Cl)cc1-n1c(=S)sc2c(=O)n(-c3ccc(F)cc3)c(SCC(=O)O)nc21 | 20.5% (active) |
| COc1ccc(C(=O)OCC(=O)Nc2ccc3[nH]c(=O)[nH]c3c2)c(OC)c1OC | 11.5% (active) |
| COc1ccccc1-n1c(SCC(=O)O)nc2sc3c(c2c1=O)CCC3 | -0.511% |
| N#C[C@H]1N[C@H](CO)[C@H]1c1ccc(-c2cccc(F)c2)cc1 | -1.58% |
| COc1cccc(-n2c(=S)sc3c(=O)n(-c4ccccc4OC)c(SCC4OCCO4)nc32)c1 | 1.51% |
| C[C@H](CO)N1C[C@H](C)[C@H](CN(C)S(=O)(=O)c2cccc(F)c2)Oc2ncc(/C=C/c3ccccc3)cc2C1=O | 0.994% |
| O=c1c([N+](=O)[O-])cccn1Cc1ccc(F)cc1Cl | 38.4% (active) |
| COc1ccccc1NC(=O)N1CC(=O)N2[C@H](C1)[C@H](c1ccc(C#Cc3ccccc3)cc1)[C@@H]2CO | 0.309% |
| CN(CCOc1ccccc1)Cc1nc2cc(Cl)ccc2c(=O)[nH]1 | -0.715% |
| O=C(C[C@H]1C[C@@H]2c3cc(NC(=O)c4ccc5c(c4)OCO5)ccc3O[C@@H]2[C@@H](CO)O1)NCc1cccnc1 | -0.896% |
| CO[C@@H]1CC[C@H]2CCN(C)C(=O)[C@@H](C)CN(C)C(=O)c3cccc(C#N)c3OC[C@@H]1O2 | 0.637% |
| O=C(N/C(=C\c1ccc(O)cc1)C(=O)N1CCCCC1)c1ccccc1 | 14.3% (active) |
| Nc1nnn(CC(=O)N/N=C/c2ccccc2)n1 | 1.05% |
| CN1C(=O)c2cc(NC(=O)Nc3ccccc3F)ccc2OC[C@H]2O[C@H](CC(=O)NCc3ccc(-c4ccccc4)cc3)CC[C@H]21 | -0.392% |
| O=C(C[C@@H]1C[C@@H]2c3cc(NC(=O)c4ccc5c(c4)OCO5)ccc3O[C@@H]2[C@@H](CO)O1)NCc1ccc(Cl)cc1 | 1.53% |
| O=C(Nc1ccc(F)cc1)N[C@H]1CC[C@H](CCn2cc(-c3ccc(F)cc3)nn2)O[C@@H]1CO | -2.54% |
| CO[C@@H]1CC[C@@H]2CCOc3c(C#N)cccc3C(=O)N(C)C[C@@H](C)C(=O)N(C)C[C@@H]1O2 | -0.159% |
| N#Cc1ccc(OCC(=O)NC(=O)NC2CCS(=O)(=O)C2)cc1 (stereo unspecified) | -2.43% |

| Structure (SMILES) | inhibition |
| --- | --- |
| CC1CCN(C(=O)/C(=C\c2ccccc2)NC(=O)c2ccccc2)CC1 | 0.574% |
| N#C[C@@H]1[C@H](c2ccccc2-c2cccc(F)c2)[C@@H](CO)N1C(=O)CN1CCOCC1 | -0.655% |
| C[C@@H]1CN([C@H](C)CO)C(=O)c2cc(C3=CCCC3)cnc2O[C@H]1CN(C)C | 0.146% |
| COc1ccc(S(=O)(=O)N2CCCCC2)cc1C(=O)NC1CCS(=O)(=O)C1 (stereo unspecified) | 0.566% |
| COc1ccc2c3c(n(C)c2c1)[C@H](CO)N(C(C)=O)CC31CN(C(=O)c2cnccn2)C1 | 0.415% |
| COc1ccc(-c2ccc(OC(=O)NC3CCS(=O)(=O)C3)cc2)cc1 (stereo unspecified) | 10.6% (active) |
| COc1cc(/C=C2\C(=N)N3N=C(CC(=O)N4CCOCC4)SC3=NC2=O)cc(OC)c1OC | 0.211% |
| CC(Oc1ccc(Br)cc1)C(=O)NC1CCCCCC1 (stereo unspecified) | 2.69% |
| O=C(NC1CCN(C(=S)Nc2ccc(Cl)cc2)CC1)C1CCCCC1 | -0.645% |
| O=C(NN=C1CCC(=NNC(=O)c2cccnc2)CC1)c1cccnc1 | 54% (active) |
| O=c1[nH]c(CN2CCOCC2)nc2scc(-c3ccccc3)c12 | 2.63% |
| COc1cccc2cc(C(N)=O)/c(=N\NC(=O)c3ccccc3)oc12 | -0.164% |
| COc1ccc(C#Cc2ccc([C@H]3[C@H]4CN(C(=O)c5ccncc5)CC(=O)N4[C@H]3CO)cc2)cc1 | -0.009% |
| CNC[C@H]1OCCCC[C@@H](C)Oc2ccc(NS(C)(=O)=O)cc2C(=O)N([C@@H](C)CO)C[C@H]1C | 0.355% |
| Nc1ccccc1-c1nc2ccncc2[nH]1 | 12.2% (active) |
| COCC(=O)N1C[C@H]2[C@@H](c3ccccc31)[C@@H](CO)N2C(=O)NC(C)C | -0.399% |
| COc1ccc(S(=O)(=O)Nc2ccc3c(c2)C(=O)N([C@H](C)CO)C[C@@H](C)[C@H](CN(C)C(=O)c2ccncc2)OCCCC[C@@H](C)O3)cc1 | 1.52% |
| CCS(=O)(=O)N1CCC2(CC1)CN(S(=O)(=O)c1ccc(C)cc1)[C@H](CO)c1[nH]c3cc(OC)ccc3c12 | -1.12% |
| O=C(c1cnccn1)N1CC(=O)N2[C@H](C1)[C@H](c1ccc(/C=C/c3ccccc3)cc1)[C@@H]2CO | 0.636% |
| O=C(C[n+]1ccccc1)N/N=C/c1ccc(O)cc1 | 11.1% (active) |
| Cc1cccn2c(CNCC(C)Oc3cccnc3)c(C(=O)N3CCOCC3)nc12 (stereo unspecified) | -0.924% |
| COC(=O)[C@@H]1[C@@H](CO)[C@@H]2Cn3c(ccc(-c4ccc(OC)cc4)c3=O)[C@@H]2N1C | -0.952% |
| O=C(C[C@H]1C[C@H]2c3cc(NC(=O)c4ccc5c(c4)OCO5)ccc3O[C@H]2[C@@H](CO)O1)NCc1cccc(F)c1 | 15.2% (active) |
| CCCNC(=O)C[C@H]1C[C@@H]2c3cc(NC(=O)NC4CCCC4)ccc3O[C@@H]2[C@@H](CO)O1 | -0.087% |

| Structure (SMILES) | inhibition |
| --- | --- |
| C[C@H]1CN([C@@H](C)CO)C(=O)Cc2cc(NC(=O)Cn3cnnn3)ccc2O[C@H]1CN(C)CC1CC1 | 0.02% |
| C[C@@H]1CN([C@H](C)CO)C(=O)c2cc(NS(=O)(=O)c3ccc(Cl)cc3)ccc2O[C@@H](C)CCCCO[C@H]1CN(C)Cc1ccccc1 | -0.656% |
| O=C(CN1CCSCC1)N/N=C/c1ccc(Cl)cc1 | 1.98% |
| CC(C)NC(=O)N1C[C@@H]2[C@H](c3ccccc31)[C@@H](CO)N2Cc1ccc(Cl)cc1 | -0.718% |
| C[C@@H]1CN([C@H](C)CO)C(=O)CCCn2cc(nn2)CO[C@@H]1CN(C)C(=O)Nc1ccc(-c2cccs2)cc1 | -8.3% |
| O=C(Cc1ccccc1)N1C[C@@H]2[C@H](c3ccccc31)[C@@H](CO)N2C(=O)Nc1ccc(F)cc1 | 1.65% |
| COc1ccc(NC(=O)N(C)C[C@H]2Oc3cc(-c4ccncc4)ccc3S(=O)(=O)N([C@@H](C)CO)C[C@H]2C)cc1 | 0.138% |
| O=C(CC(=O)c1cccnc1)c1ccccc1 | 0.622% |
| O=C(C1CCOCC1)N1CC2(C1)[C@H](c1ccccc1)[C@H](CO)N2Cc1ccc(Cl)cc1 | -0.452% |
| CCOc1ccc(C(CC(=O)O)n2cnnn2)cc1OC (stereo unspecified) | 1.46% |
| CCC1(CC)C(=O)C2=C3C1[C@H](C(=O)OC)C=C(C(=O)OC)C[C@H]3[C@H]1C(=O)N(Cc3ccccc3)C(=O)[C@H]1[C@H]2C (stereo partly specified) | 0.94% |
| COc1ccc(C(C)NC(=O)C23CC4CC(CC(C4)C2)C3)cc1 (stereo unspecified) | 0.441% |
| COc1ccc(NC(=O)N(C)C[C@@H]2Oc3c(NC(=O)c4ccc(-c5nccs5)cc4)cccc3C(=O)N([C@H](C)CO)C[C@@H]2C)cc1 | 0.889% |
| CN(c1ccc(O)cc1)c1nc(-c2cccnc2)cs1 | 14.9% (active) |
| C[C@@H]1CN([C@@H](C)CO)S(=O)(=O)c2ccc(/C=C/c3ccccc3)cc2O[C@H]1CN(C)C(=O)Nc1cc(F)ccc1F | -0.621% |
| O=C(C[C@@H]1CC[C@H](NC(=O)Cc2ccccn2)[C@H](CO)O1)NCCc1ccncc1 | -1.24% |
| Cc1cc(C)nc(Nc2n[nH]c(-c3ccccc3N)n2)n1 | -0.68% |
| N#C[C@H]1[C@@H](c2ccccc2C2=CCCCC2)[C@H](CO)N1C(=O)c1ccccn1 | -7.67% |
| CN1C(=O)c2cc(NC(=O)c3ccccc3)ccc2OC[C@@H]2O[C@H](CC(=O)NCC3CC3)CC[C@@H]21 | 0.093% |
| C[C@@H]1CN([C@H](C)CO)C(=O)c2cccc(NS(=O)(=O)c3ccc(F)cc3)c2O[C@@H]1CN(C)C(=O)Nc1ccc(C(F)(F)F)cc1 | 0.036% |
| COCC(=O)Nc1ccc2c(c1)C(=O)N(C)[C@@H]1CC[C@H](CC(=O)NCCc3ccccc3)O[C@@H]1CO2 | -0.476% |
| CNC[C@H]1Oc2cc(-c3ccc(C(=O)N(C)C)cc3)ccc2S(=O)(=O)N([C@@H](C)CO)C[C@@H]1C | -0.097% |
| Cc1cc(C(=O)Nc2ccc3c(c2)C(=O)N(C)[C@H]2CC[C@H](CC(=O)NCC(F)(F)F)O[C@@H]2CO3)no1 | -0.366% |

Reference: PubChem BioAssay AID652162 (Broad Institute, 2013)
